Rows were chosen to be rich in hits. Some 11% of all compounds tested hit in one or more screens of this group.
IMPase inh: cell-permeable inhibitors of inositol monophosphatase (IMPase); P97697; CHO-M1 cells, IP1 accumulation, HTRF TR-FRET ratio; inhibition (IP1 accumulation), % at 46.1 µM; 120,000 tested, under 10 active; active = well fitted curve in the direction sought with a large enough effect in the signal ratio, not every such curve was filed as active; inconclusive = small, poorly fitted or top-dose-only effect, or a change in a side signal; inactive = no such curve, though single readings can be large or run the other way; the % refers to the signal ratio;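 note: cells stimulated with carbachol in lithium chloride buffer; plate controls were DMSO basal wells for no effect and reference inhibitor wells for full effect; higher means more IMPase inhibition seen as more IP1 and lower FRET ratio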
Target sequence (P97697 whole entry, looked up): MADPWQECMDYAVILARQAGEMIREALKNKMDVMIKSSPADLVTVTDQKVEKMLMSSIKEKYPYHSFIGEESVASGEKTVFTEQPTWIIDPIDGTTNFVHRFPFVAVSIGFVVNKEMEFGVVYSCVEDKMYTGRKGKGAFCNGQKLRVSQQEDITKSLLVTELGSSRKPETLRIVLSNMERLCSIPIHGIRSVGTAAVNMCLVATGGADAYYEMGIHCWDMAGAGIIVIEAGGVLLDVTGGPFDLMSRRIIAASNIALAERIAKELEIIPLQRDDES
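Cellular IMPase inhibition is scored as a rise in cytosolic IP1, detected by competitive TR-FRET between d2-labelled IP1 and a europium anti-IP1 antibody. M1-expressing CHO cells were stimulated with carbachol for 30 min at 37C, with lithium (50 mM LiCl) present in the buffer.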
IMPase Li inh: membrane-permeable IMPase blocker, potentiated with lithium | CHO-M1 cells, IP1 TR-FRET (IP-One), carbachol + lithium | Potency, µM (series often up to 59.4 µM), for inactives: top-dose activity, negative = IMPase inhibition, most hits filed as inhibitors | 210,000 tested, 0.35% active | AID 1457; active = well fitted inhibition curve with a large enough effect; inconclusive = small, poorly fitted or top-dose-only effect; inactive = no such curve, though single readings can be large or run the other way;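 note: IP1 builds up when IMPase is blocked and the TR-FRET signal falls; potency is the fitted concentration of half-maximal effect; plate controls were basal vehicle for no effect and high inhibitor control for full effect; nearly all actives have a fitted effect of over 50% in size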
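Test compounds were applied to CHO-M1 cells previously cultured for 16–30 h at 2000 per well. A small lithium amount accompanied them; after 30 min at 37C, IP1 was quantified by TR-FRET.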
PNC assembly inh: perinucleolar compartment assembly inhibition. PC3M PTB-GFP, PNC prevalence imaging, 16 h; stronger effect = lower value. activity change (PNC), negative = inhibition, % at 10 µM. 140,000 tested, 3.1% active;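 active = readout at or below -70, meaning at least 70% loss of cells showing the perinucleolar compartment, a nuclear body marking cancer cells; inconclusive = readout between -30 and a set limit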;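 note: plate controls were DMSO wells for no effect and camptothecin positive control wells for full effect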
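PC3M cells stably expressing PTB-GFP, 750–1000 cells/well, treated 16 h at 37 °C with compound (23 nl of library stock), in duplicate. After paraformaldehyde fixation and Hoechst stain, imaged at 20x; PNC prevalence scored by image analysis.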
ALDH1A1 block: ALDH1A1 (human) enzyme inhibition. P00352. AID 1030. 220,000 tested, 7.3% active. Potency, µM (doses to about 75.3 µM), for inactives: at the highest dose activity, negative = inhibition, hits mostly inhibitors. Purified ALDH1A1, NADH fluorescence, propionaldehyde substrate;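 note: potency is the fitted concentration of half-maximal effect; plate controls were no enzyme wells and a reference inhibitor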
HPGD inh: inhibitors of human 15-hydroxyprostaglandin dehydrogenase (HPGD). P15428. purified HPGD, NADH fluorescence kinetic, PGE2 substrate. Potency, µM, for the others: top-dose activity change, negative = inhibition, hits mostly inhibitors. 150,000 tested, 4.3% active. AID 894; note: potency is the fitted concentration of half-maximal effect
Target sequence (P15428 whole entry, looked up): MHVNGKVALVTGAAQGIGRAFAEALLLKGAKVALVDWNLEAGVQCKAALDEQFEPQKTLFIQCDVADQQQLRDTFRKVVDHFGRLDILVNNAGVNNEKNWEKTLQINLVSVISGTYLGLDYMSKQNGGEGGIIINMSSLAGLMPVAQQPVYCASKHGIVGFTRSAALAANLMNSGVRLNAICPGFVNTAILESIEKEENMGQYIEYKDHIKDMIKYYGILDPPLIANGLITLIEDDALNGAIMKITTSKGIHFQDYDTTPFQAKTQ
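NADH formation kinetics: reaction with 30 uM PGE2 and 1 mM NAD+ (final), 20 nM enzyme, Tris-HCl pH 8 with Tween 20, after 15 min compound preincubation at room temperature. Fluorescence change, last versus first of five reads.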
An asterisk follows results filed as active; ? = inconclusive; · = no result shown; [ ] = dose if it differs, or a comment. Unless noted, calls come from the whole dose curve; as a rule, active = well fitted inhibition curve with a large enough effect (not every such curve was filed as active); inconclusive = small, poorly fitted or top-dose-only effect, or another doubt; inactive = no such curve, though single readings can be large or run the other way. Unless noted, % is set by controls: 0 for no effect and ±100 for the full control effect.

SMILES	IMPase inh	IMPase Li inh	PNC assembly inh	ALDH1A1 block	HPGD inh
COc1ccc2c(c1)Cc1sc(NC(C)=O)nc1-2	9	16%[38.3 µM]	?	?	-1%
COc1ccc(S(=O)(=O)NCc2csc(C)n2)cc1	2	1%[38.3 µM]	-26	7%	-10%
CCC(=O)Nc1ccccc1C(=O)OC(c1ccccc1)c1ccccc1	·	22%	30	?	?
Cc1ccc(NC(=O)c2c3c(nc4ccccc24)CCC3)cc1S(=O)(=O)N(C)C	·	-11%	·	-2%	·
COC(=O)[C@H](COC(C)(C)C)NC(=O)O[C@H]1C(=O)c2cc(OC)ccc2O[C@@H]1c1ccc(OC)c(Br)c1	·	11%	·	-12%	-12%
COc1ccc(NC(=O)COC(=O)Cc2ccccc2[N+](=O)[O-])cc1OC	·	14%	·	14µM*	·
COc1cccc(NC(=O)COC(=O)c2ccc(S(=O)(=O)NCc3ccco3)cc2)c1	-5	15%[38.3 µM]	-14	5%	-3%
Cc1nnc(SCC(=O)N(C)c2ccccc2)n1Cc1ccccc1	·	5%	·	?	·
O=C(C(=O)N1CCN(C(=O)c2ccco2)CC1)c1c[nH]c2ccccc12	·	-4%	·	2%	·
Cc1ccccc1-n1c(C)cc(/C=N/NC(=O)c2ccncc2)c1C	4	1%[38.3 µM]	-3	32µM*	-17%
CCCOc1cccc(C(=O)NC(=S)Nc2ccccc2)c1	·	9%	-20	18µM*	-20%
O=C(CCCc1nc2ccccc2s1)NCc1ccc(F)cc1	·	11%	?	?	25µM*
N#CC1=C(SCC(=O)c2ccc(Cl)cc2)NC2=C(C(=O)CCC2)C1c1ccco1 (stereo not given)	8	16%[38.3 µM]	?	28µM*	-20%
CN(C)c1ccc(CNc2ncc(Br)cc2Br)cc1	11	11%[38.3 µM]	4	3.2µM*	-21%
C=C(C)C(=O)OCCCCCC	·	-13%	·	8%	1%
Cc1ccc(SCCC(=O)N2CCC(C)CC2)cc1	0	22%	22	?	7.9µM*
COc1ccc(C2C(=O)N(C3CCCCCC3)CC(=O)N2Cc2ccccc2)cc1OC (stereo not given)	5	-3%[38.3 µM]	65	-12%	-2%
O=C(NC1CCCCC1)C(Cc1ccccc1)NS(=O)(=O)c1cccs1 (stereo not given)	2	9%[38.3 µM]	10	?	0%
CC(C)CC(=O)NC(=S)Nc1ccc(NC(=O)c2cccs2)cc1	9	24%[38.3 µM]	34	?	7.9µM*
CCn1c(CNc2ccc(C(=O)O)cc2)nc2ccccc21	-5	-5%[38.3 µM]	-109*	-9%	-6%
COc1cccc(-c2cc(C(F)(F)F)n3ncc(C(=O)OC(C)C)c3n2)c1	11	·	·	·	·
Cc1ccc(C)c(S(=O)(=O)N(C(=O)c2ccncc2)c2ccc(OC(=O)c3ccncc3)cc2)c1	·	5%	·	2%	·
CCC(=O)OCN1C(=O)C=CC1=O	·	-3%	·	1µM*	?
COc1ccc(CCCc2nnc(SCC(=O)Nc3cc(F)ccc3C)o2)cc1	23	·	·	·	·
O=c1c2ccccc2oc2nc(-c3ccco3)n(-c3ccccc3)c(=O)c12	-14	27%	2	-12%	30%
SMILES	IMPase inh	IMPase Li inh	PNC assembly inh	ALDH1A1 block	HPGD inh
Cc1ccc([N+](=O)[O-])c(OCCN2CCCCCC2)c1	·	6%	3	15µM*	-12%
CCOC(=O)C1=C(c2ccccc2)N=C2SCC(=O)N2C1c1ccc(OC)c(OC)c1 (stereo not given)	6	14%[38.3 µM]	32	12%	-14%
COc1ccc(-n2ncc3c(SCC(=O)N4CCN(c5ccccc5OC)CC4)ncnc32)cc1	3	6%	-119*	?	-21%
O=S(=O)(Nc1nccs1)c1ccc(NS(=O)(=O)c2cccs2)cc1	3	-2%[38.3 µM]	?	18µM*	-9%
COCCn1c(SCC(=O)N2CCC(C)CC2)nc2ccccc2c1=O	7	18%[38.3 µM]	28	11µM*	-5%
COC(=O)C1=C(C(=O)OC)[C@@H]2Nc3ccccc3[C@@]23C[C@@H](C(=O)OC)N(C(C)=O)C3=N1	·	-3%	·	8%[13.5 µM]	1%
O=C1CS/C(=C\[N+](=O)[O-])N1c1ccccc1	6	-1%[38.3 µM]	0	5µM*	-14%
Cc1cc2c(c(=O)o1)C1(C(=O)N(C)c3ccccc31)C(C#N)=C(N)O2 (stereo not given)	1	-3%[38.3 µM]	30	3%	-12%
Cc1cc(C(=O)COC(=O)Cc2n[nH]c(=O)c3ccccc23)c(C)n1-c1ccc2c(c1)OCO2	4	9%	?	-4%	-19%
O=C(O)c1ccc2c(c1)C(=O)N(c1cccc(C(=O)/C=C/c3ccccc3)c1)C2=O	·	-3%	·	0.71µM*	·
COc1ccc(N2CC(C(=O)Nc3ccc(N4CCOCC4)cc3)CC2=O)cc1 (stereo not given)	-6	3%[38.3 µM]	-113*	-7%	-16%
CC(NC(=O)CCCN1C(=O)c2ccccc2C1=O)c1ccc2c(c1)CCCC2 (stereo not given)	0	?	?	?	-11%
O=C(N/N=C/c1cccc(O)c1)c1ccc(COc2cccc3cccnc23)cc1	·	-5%	·	3%	·
COc1ccc(S(=O)(=O)N2CCN(CC(=O)Nc3ccc(C)c(F)c3)CC2)cc1	-3	9%	9	10µM*	-9%
Cc1[nH]c2ccccc2c1C(=O)C(=O)N1CCN(C(=O)c2ccco2)CC1	·	4%	·	6.3µM*	·
Cc1ccc(N(CC(=O)NCc2ccncc2)S(C)(=O)=O)cc1Cl	6	·	-84*	?	·
COc1ccc(C(=O)CCC(C)(C)[N+](=O)[O-])cc1OC	·	-2%	·	8.9µM*	·
O=C(NCc1ccc(N2CCCC2=O)cc1)c1ccc(F)cc1	·	8%	·	7%	·
COc1ccc2c(=O)c3c(=O)n(Cc4ccco4)c(-c4ccccc4)nc3oc2c1	-4	9%[38.3 µM]	20	22µM*	-19%
COc1cc(C(=O)NC(=S)Nc2ccc(NC(=O)c3ccco3)cc2)cc(OC)c1OC	·	-6%	59	?	-13%
COc1ccc(C=Nc2c(O)ccc3ccccc23)cc1OC	·	1%	·	?	-25%
O=C(c1ccco1)N1CCN(C(c2ccccc2F)c2nnnn2Cc2cccs2)CC1 (stereo not given)	?	4%[38.3 µM]	18	18µM*	-5%
COc1ccccc1N1CCN(C(=O)CCS(=O)(=O)c2cc(Br)cc3c2N(C(=O)C2CC2)CC3)CC1	4	·	·	·	·
NC(=O)[C@@H]1CCOc2c(I)cc([N+](=O)[O-])cc2C(=O)N[C@@H](CO)C(=O)NCC(=O)N1	·	-6%	-15	-4%	-5%
COc1cc(OC)cc(C(=O)N[C@@H](CCSC)c2nc3ccccc3[nH]2)c1	·	2%	·	-9%	·
SMILES	IMPase inh	IMPase Li inh	PNC assembly inh	ALDH1A1 block	HPGD inh
Cc1cccc(NC(=O)c2cc(NC(=O)C3CCCCC3C(=O)O)ccc2N2CCCCC2)c1 (stereo not given)	6	6%	-7	18µM*	1%
CCOc1ccc(C(=O)Nc2cccc(-c3nc4cc(Cl)cc(Cl)c4o3)c2)cc1	-2	·	·	·	·
O=C1OC(/C=C/c2ccc(Cl)cc2)=NC/1=C/c1ccco1	·	-2%	-30	2µM*	-10%
COc1cccc(-c2nccc(N(C)Cc3ccco3)n2)c1	·	10%	·	?	·
O=c1c2c(ncn2C2CCCC2)n(Cc2ccccc2)c(=O)n1CCOc1ccccc1	16	24%	-27	11%	-19%
NC(=O)c1c(NC(=O)CSc2nnc(-c3ccccc3)n2CC2CCCO2)sc2c1CCC2 (stereo not given)	6	19%[38.3 µM]	-3	28µM*	?
Cc1ccc(/C=N/n2c(-c3cccnc3)n[nH]c2=S)s1	·	2%	-23	?	13µM*
COc1cc([C@@H](O)CO)ccc1OS(=O)(=O)O	10	·	·	·	·
Cn1c(SCC(=O)c2cc(Cl)c(Cl)s2)nnc1-c1ccco1	·	·	·	28µM*	·
